Assay results taken from PubChem BioAssay.
Calls of active or inactive are those of the source. Unless noted, no rule for the calls is given here.

How the values were obtained:
[1] = tested on: Wnt5a (protein binding on small-molecule microarray); test: Wnt5a binders on small-molecule microarray, primary screen, biophysical, 635/667 nm fluorescence (AID 1142); conditions: 635 nm fluorescence, higher = more signal;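 also: fluorescence read at 667 nm with signal to noise per printed feature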
[2] = cell viability in Huh7 cells, primary screen, cytotoxicity control for HCV replication inhibitor project, CellTiter-Glo luminescence, basal, 48 h (AID 1143); conditions: Huh7 HCV replicon, higher = more signal, called active from +8 up or from −8 down;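 also: Huh7 hepatoma cells carrying a hepatitis C replication reporter with no stimulus; test concentration not given here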
[3] = P. aeruginosa biofilm formation inhibitors, primary screen, PAO1 strain, BacTiter-Glo luminescence, LB-PBS (AID 1144); conditions: 12 h, higher = more signal
[4] = CREB reporter modulators without forskolin, primary screen, cell-based, PC12, CRE-LacZ reporter, unstimulated (AID 1145); conditions: no forskolin, luminescence, 4.5 h, higher = more signal, called active from +8 up or from −8 down
[5] = CREB reporter modulators under forskolin, primary screen, cell-based, PC12, CRE-LacZ reporter, forskolin-stimulated (AID 1146); conditions: luminescence, 4.5 h, higher = more signal, called active from +8 up or from −8 down;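 also: PC12 cells with 6xCRE LacZ reporter stimulated by forskolin 10 µM; beta-galactosidase reporter signal reflecting CREB driven transcription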
[6] = target: Streptavidin (Streptomyces avidinii) (UniProt P22629); test: streptavidin binders on small-molecule microarray, primary screen, artefact control for SMM compound annotation, biophysical, 635/667 nm fluorescence (AID 1147); conditions: streptavidin binding, higher = more signal;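 also: signal reflects streptavidin binding to arrayed compounds as a control protein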
[7] = small-molecule binders of probe aInhba, primary screen, biochemical, small-molecule microarray, 635/667 nm fluorescence (AID 1148); conditions: higher = more signal;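 also: score merges 667nm spot fluorescence with signal-to-noise for antibody binding to printed compounds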
Torsin-1A (Homo sapiens) [8] = target: Torsin-1A (Homo sapiens) (UniProt O14656); test: torsin A binders from cell lysate, primary screen, small-molecule microarray, wild-type, 635/667 nm (AID 1149); conditions: COS7 hTOR1A-WT lysate, 635 nm fluorescence, higher = more signal
Torsin-1A (Homo sapiens) [9] = target: Torsin-1A (Homo sapiens) (UniProt O14656); test: small-molecule binders of mutant TOR1A in lysate, primary screen, cell lysate, small-molecule microarray, COS7 lysate, 635/667 nm fluorescence (AID 1150); conditions: COS7 hTOR1A mutant lysate, 635 nm fluorescence, higher = more signal;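 also: score pools 667 nm emission and signal to noise measuring lysate protein binding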
[10] = tested on: Sonic hedgehog protein (Shh); test: small-molecule binders of Shh protein, primary screen, biochemical, small-molecule microarray, 635/667 nm fluorescence (AID 1151); conditions: small-molecule microarray binding, 635 nm fluorescence; higher = more signal;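 also: Shh protein binding to compounds spotted on small-molecule microarray slides; score combines spot fluorescence intensity with signal-to-noise across triplicate slides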
[11] = E. coli DRC41 culture turbidity changes, primary screen, E. coli filamentation inducer project, strain DRC41, OD650, 48 h (AID 1152);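 also: E. coli MC1000 strain DRC41 lacking acrAB efflux pump and sulA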; conditions: E. coli DRC41 (acrAB sulA), higher = more signal, called active from +8 up or from −8 down
[12] = small-molecule binders of probe aLefty1, primary screen, biochemical, small-molecule microarray, 635/667 nm fluorescence (AID 1153); conditions: higher = more signal;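 also: score merges spot fluorescence with signal-to-noise ratio from the scanned slide images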
[13] = PSAC antagonists in infected red cells, primary screen, cell-based, P. falciparum Indochina, OD700, 1 h (AID 1154); conditions: P. falciparum Indochina infected RBC osmotic lysis, higher = more signal, called active from +8 up or from −8 down
[14] = PSAC antagonists in infected red cells, primary screen, cell-based, P. falciparum Indochina, OD700, 2 h (AID 1155);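 also: lysis reports solute entry through the parasite surface anion channel PSAC; channel blockers reduce lysis of infected cells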; conditions: P. falciparum Indochina infected erythrocytes, osmotic lysis OD700; higher = more signal, called active from +8 up or from −8 down
[15] = osmotic lysis modulators in infected erythrocytes, primary screen, PSAC antagonist project, cell-based, P. falciparum Indochina, OD700, 3 h (AID 1156); conditions: higher = more signal, called active from +8 up or from −8 down
[16] = PSAC antagonists in infected red cells, primary screen, cell-based, P. falciparum Indochina, OD700, 18 h (AID 1157); conditions: P. falciparum Indochina infected erythrocytes, osmotic lysis OD700, 18 h; higher = more signal, called active from +8 up or from −8 down
[17] = modulators of S6 phosphorylation in cells, primary screen, cell-based, A549, cytoblot, luminescence, serum-stimulated (AID 1158); conditions: A549 phospho-S6 cytoblot, 5 h, higher = more signal;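 also: serum-stimulated A549 lung adenocarcinoma cells; signal is phosphorylated S6 detected by cytoblot immunostaining with HRP secondary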
[18] = target: NADPH oxidase 2 (Homo sapiens) (UniProt P04839); test: NOX2-dependent H2O2 signal modulators, primary screen, NOX inhibitor project, cell-based, HEK293-NOX2, PMA-stimulated, Amplex Red fluorescence (AID 1159); conditions: 45 min, higher = more signal, called active from +8 up or from −8 down; also: test concentration not given here
[19] = target: NADPH oxidase 4 (Homo sapiens) (UniProt Q9NPH5); test: NOX4-dependent H2O2 signal modulators, primary screen, NOX inhibitor project, cell-based, HEK293-NOX4, tetracycline-induced, Amplex Red fluorescence (AID 1160); conditions: 45 min, higher = more signal, called active from +8 up or from −8 down
[20] = target: NADPH oxidase 5 (Homo sapiens) (UniProt Q96PH1); test: NOX5-dependent H2O2 signal modulators, primary screen, NOX inhibitor project, cell-based, HEK293-NOX5, Amplex Red fluorescence (AID 1161); conditions: HEK293-NOX5, ionomycin, 45 min, higher = more signal
Sequence of NADPH oxidase 5 (Homo sapiens) (Q96PH1 whole entry, looked up): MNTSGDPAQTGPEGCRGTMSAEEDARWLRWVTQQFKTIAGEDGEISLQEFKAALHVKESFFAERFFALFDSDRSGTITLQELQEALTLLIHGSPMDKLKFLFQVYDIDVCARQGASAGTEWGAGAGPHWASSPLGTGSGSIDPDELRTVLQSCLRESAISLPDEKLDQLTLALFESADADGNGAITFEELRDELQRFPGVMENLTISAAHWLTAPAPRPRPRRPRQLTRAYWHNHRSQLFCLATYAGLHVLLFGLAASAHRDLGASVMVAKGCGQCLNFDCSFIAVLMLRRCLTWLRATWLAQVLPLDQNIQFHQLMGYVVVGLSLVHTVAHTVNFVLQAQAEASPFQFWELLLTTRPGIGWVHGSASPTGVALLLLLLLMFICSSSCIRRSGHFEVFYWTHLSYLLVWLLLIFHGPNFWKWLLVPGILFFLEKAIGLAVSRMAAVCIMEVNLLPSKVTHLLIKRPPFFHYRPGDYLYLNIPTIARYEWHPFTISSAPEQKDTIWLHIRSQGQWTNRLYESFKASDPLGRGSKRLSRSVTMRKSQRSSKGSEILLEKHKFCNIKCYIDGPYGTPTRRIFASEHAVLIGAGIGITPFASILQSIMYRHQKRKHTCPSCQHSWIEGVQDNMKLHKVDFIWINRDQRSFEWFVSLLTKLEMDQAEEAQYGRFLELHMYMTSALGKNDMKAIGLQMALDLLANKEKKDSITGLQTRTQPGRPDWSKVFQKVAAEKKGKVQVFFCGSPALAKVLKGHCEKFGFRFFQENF

Sequence of Torsin-1A (Homo sapiens) (O14656 whole entry, looked up): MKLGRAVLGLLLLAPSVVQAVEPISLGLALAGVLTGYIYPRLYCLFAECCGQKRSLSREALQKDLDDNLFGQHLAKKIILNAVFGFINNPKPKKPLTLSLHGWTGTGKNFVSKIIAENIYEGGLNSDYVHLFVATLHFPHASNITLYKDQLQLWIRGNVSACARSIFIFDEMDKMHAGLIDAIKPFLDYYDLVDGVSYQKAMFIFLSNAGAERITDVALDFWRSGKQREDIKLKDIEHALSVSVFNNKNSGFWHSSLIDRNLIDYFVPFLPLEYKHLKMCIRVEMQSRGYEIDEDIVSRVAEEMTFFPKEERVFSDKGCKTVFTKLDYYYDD
Sequence of NADPH oxidase 4 (Homo sapiens) (Q9NPH5 whole entry, looked up): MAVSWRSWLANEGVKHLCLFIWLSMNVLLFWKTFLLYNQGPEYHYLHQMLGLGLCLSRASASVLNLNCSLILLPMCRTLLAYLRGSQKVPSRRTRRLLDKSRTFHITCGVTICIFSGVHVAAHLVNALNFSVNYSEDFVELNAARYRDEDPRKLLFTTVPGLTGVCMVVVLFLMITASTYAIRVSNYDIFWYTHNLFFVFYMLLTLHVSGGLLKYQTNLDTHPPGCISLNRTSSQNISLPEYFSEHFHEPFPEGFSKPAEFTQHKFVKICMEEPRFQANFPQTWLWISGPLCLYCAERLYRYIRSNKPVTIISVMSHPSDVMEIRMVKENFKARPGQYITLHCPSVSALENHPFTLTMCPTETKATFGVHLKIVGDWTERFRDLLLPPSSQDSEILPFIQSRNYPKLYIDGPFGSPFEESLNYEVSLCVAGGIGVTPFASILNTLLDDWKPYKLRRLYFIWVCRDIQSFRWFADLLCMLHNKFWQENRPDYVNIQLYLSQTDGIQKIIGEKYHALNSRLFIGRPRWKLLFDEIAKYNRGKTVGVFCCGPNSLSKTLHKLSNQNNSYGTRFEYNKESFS
Sequence of NADPH oxidase 2 (Homo sapiens) (P04839 whole entry, looked up): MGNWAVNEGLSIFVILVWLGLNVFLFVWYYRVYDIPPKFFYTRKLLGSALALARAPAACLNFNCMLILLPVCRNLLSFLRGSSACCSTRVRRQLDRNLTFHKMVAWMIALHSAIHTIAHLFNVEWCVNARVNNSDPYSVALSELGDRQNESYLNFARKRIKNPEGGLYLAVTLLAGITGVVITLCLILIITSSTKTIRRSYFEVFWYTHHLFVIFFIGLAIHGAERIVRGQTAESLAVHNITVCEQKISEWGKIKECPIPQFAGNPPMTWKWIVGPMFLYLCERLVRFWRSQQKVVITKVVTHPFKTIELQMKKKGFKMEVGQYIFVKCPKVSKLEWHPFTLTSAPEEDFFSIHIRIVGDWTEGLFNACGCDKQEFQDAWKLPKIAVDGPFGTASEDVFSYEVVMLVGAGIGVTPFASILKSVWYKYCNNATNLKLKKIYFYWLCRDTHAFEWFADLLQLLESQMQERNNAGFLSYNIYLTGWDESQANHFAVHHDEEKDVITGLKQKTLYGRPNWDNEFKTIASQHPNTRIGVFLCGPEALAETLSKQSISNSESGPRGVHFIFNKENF
Sequence of Streptavidin (Streptomyces avidinii) (P22629 whole entry, looked up): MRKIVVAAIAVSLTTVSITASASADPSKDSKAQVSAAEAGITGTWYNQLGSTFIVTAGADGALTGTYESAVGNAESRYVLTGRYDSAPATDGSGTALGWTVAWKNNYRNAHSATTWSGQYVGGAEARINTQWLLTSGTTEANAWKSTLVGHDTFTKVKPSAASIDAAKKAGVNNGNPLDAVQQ

SMILES	composite z-score [1]	z-score [2]	z-score [3]	z-score [4]	z-score [5]	composite z-score [6]	composite z-score [7]	composite z-score (Torsin-1A (Homo sapiens) [8])	composite z-score (Torsin-1A (Homo sapiens) [9])	composite z-score [10]	z-score [11]	composite z-score [12]	z-score [13]	z-score [14]	z-score [15]	z-score [16]	z-score [17]	z-score [18]	z-score [19]	z-score [20]
C=C(/C(=C/C[C@H](OC(=O)c1ccncc1)c1ccc(OCCO)cc1)c1cc(C(=O)OC)ccc1OC)C(C)C	-0.0134	-3.91 (inactive)	-0.518 (inactive)	3.9 (inactive)	-0.359 (inactive)	1.23	-0.016	-0.511	0.284	0.711	0.936 (inactive)	0.0455	14.5 (active)	1.19 (inactive)	1.29 (inactive)	-1.07 (inactive)	0.622	-1.78 (inactive)	-0.754 (inactive)	-2.43
CC1CC/C=C\[C@H]2OC34C=CCN(Cc5ccccc5)C(=O)[C@H]3N(C(C)CO)C(=O)[C@@H]4C2C(=O)O1 (stereo not given in full)	-0.125	0.0111 (inactive)	0.647 (inactive)	1.68 (inactive)	-0.0203 (inactive)	-0.556	-0.0822	-0.859	-0.119	0.473	0.537 (inactive)	-0.0984	0.16 (inactive)	0.365 (inactive)	1.8 (inactive)	0.425 (inactive)	-0.0395	0.799 (inactive)	-0.657 (inactive)	1.27
C[C@H]1C2[C@H](Cc3ccccc3)NC(=O)[C@]23C(=O)NCC(=O)N2CCC[C@H]2C(=O)NC/C=C/CCC/C=C/C3[C@@H]2O[C@]12C (stereo not given in full)	-0.376	-1.02 (inactive)	0.785 (inactive)	1.32 (inactive)	-1.25 (inactive)	-1.3	-0.179	-0.793	-0.333	0.468	1.38 (inactive)	-0.103	1.44 (inactive)	-0.0812 (inactive)	0.391 (inactive)	0.133 (inactive)	0.781	1.61 (inactive)	-0.66 (inactive)	1.88
O=C1O[C@@H](c2ccccc2)[C@@H](c2ccccc2)N2[C@@H](c3ccccc3OCCO)[C@]3(C(=O)Nc4ccc(C#CC5(O)CCCCCC5)cc43)[C@@H](C(=O)N3CCN(c4ncccn4)CC3)[C@H]12	0.133	-2.72 (inactive)	0.703 (inactive)	0.209 (inactive)	2.96 (inactive)	0.077	0.0074	0.987	0.808	1.11	0.691 (inactive)	-0.0141	1.89 (inactive)	1.66 (inactive)	2.21 (inactive)	1.18 (inactive)	-0.451	0.814 (inactive)	0.343 (inactive)	1.93
O=C1[C@H]2C=C(Br)[C@H](C[C@@H]2OCCCCCCO)[C@@]12CO2	0.255	0.993 (inactive)	0.41 (inactive)	0.577 (inactive)	1.71 (inactive)	-0.29	-0.024	0.36	0.12	0.129	-1.69 (inactive)	-0.101	1.53 (inactive)	0.318 (inactive)	1.2 (inactive)	0.501 (inactive)	-0.276	0.486 (inactive)	0.633 (inactive)	-0.292
[N-]=[N+]=Nc1ccccc1C[C@@]1(C(=O)N2CCCCC2)N=C(c2ccc(OCCCO)cc2)O[C@@H]1c1ccccc1	0.46	-5.13 (inactive)	-0.682 (inactive)	2.11 (inactive)	-0.0605 (inactive)	1.23	0.298	0.417	0.36	0.131	2.42 (inactive)	0.0227	26.6 (active)	18.4 (active)	2.78 (inactive)	2.31 (inactive)	0.159	-0.0547 (inactive)	0.951 (inactive)	-1.31
Cc1ccc([C@H]2C(C(=O)O)=CCN2S(=O)(=O)c2ccc(C)cc2)cc1	-0.171	-0.849 (inactive)	0.668 (inactive)	-0.48 (inactive)	-0.119 (inactive)	0.468	0.0108	0.593	0.435	0.0688	-0.813 (inactive)	-0.0308	1.48 (inactive)	0.495 (inactive)	0.164 (inactive)	0.291 (inactive)	-0.579	0.441 (inactive)	-0.84 (inactive)	-1.62
C=CCC(OC(C)=O)[C@@H]1[C@@H](N(Cc2ccc(-c3cccc(C(F)(F)F)c3)o2)C(=O)Cc2ccc(OC)cc2)c2cc(OCCCO)ccc2N1C(=O)c1ccc2ccccc2c1 (stereo not given in full)	-0.301	-1.54 (inactive)	-1 (inactive)	-0.0247 (inactive)	1.52 (inactive)	-0.445	-0.128	-2.27	0.168	0.804	0.0395 (inactive)	0.0191	1.35 (inactive)	1.01 (inactive)	2.68 (inactive)	0.898 (inactive)	0.388	-2.68 (inactive)	-1.99 (inactive)	-1.9
CC[C@@H]1C=C(C(=O)O)[C@H](c2cccc3ccccc23)N1S(=O)(=O)c1ccc(C)cc1	0.0605	-0.0086 (inactive)	0.235 (inactive)	-0.723 (inactive)	0.754 (inactive)	0.985	-0.128	0.224	0.331	-0.173	-0.453 (inactive)	0.0774	1.26 (inactive)	1.2 (inactive)	-0.129 (inactive)	0.708 (inactive)	-0.769	0.338 (inactive)	-0.931 (inactive)	0.133
COc1ccc(CCNC(=O)[C@@]2(C)c3ccccc3C(=O)N(c3ccc(C)cn3)[C@H]2c2ccc(CO)cc2)cc1	-0.49	-0.998 (inactive)	-0.604 (inactive)	-0.0888 (inactive)	-0.371 (inactive)	-0.712	-0.183	-2.16	-1.44	-0.797	-0.246 (inactive)	-0.0378	2.01 (inactive)	-0.1 (inactive)	0.825 (inactive)	0.156 (inactive)	-0.0316	-0.911 (inactive)	-0.78 (inactive)	-1.81
C=CC[C@]12N=C(c3ccc(OCCCO)cc3)O[C@H]1c1ccccc1N(CCS(=O)(=O)c1ccccc1)C2=O	0.382	-3.24 (inactive)	-0.438 (inactive)	-1.04 (inactive)	-1.87 (inactive)	1.07	-0.101	0.695	0.79	1.39	-0.913 (inactive)	0.204	31.2 (active)	28 (active)	2.35 (inactive)	7.99 (inactive)	0.852	-2.24 (inactive)	0.939 (inactive)	-2.12
CN1C(=O)C2C=CC(C(O)c3ccc(F)cc3)N(N(c3ccccc3)c3ccccc3)C2C1=O (stereo not given)	-0.0512	0.319 (inactive)	-0.0417 (inactive)	-0.708 (inactive)	0.677 (inactive)	0.453	0.0047	-0.182	0.361	-0.647	-1.46 (inactive)	-0.483	0.362 (inactive)	1.27 (inactive)	0.39 (inactive)	1.17 (inactive)	-1.16	-0.948 (inactive)	-1.82 (inactive)	-1.39
COCC(=C=CC[C@H](O)c1cccc(OCCO)c1)CCO	0.461	0.15 (inactive)	-0.833 (inactive)	0.0281 (inactive)	0.324 (inactive)	-0.33	-0.12	-0.744	-0.434	1.81	0.223 (inactive)	-0.0508	2.69 (inactive)	-0.115 (inactive)	0.104 (inactive)	0.0864 (inactive)	0.0095	-1.67 (inactive)	-0.625 (inactive)	-0.539
OB1C=CCC(CCc2ccccc2)O1 (stereo not given)	-0.248	-2.16 (inactive)	-1.35 (inactive)	0.672 (inactive)	-1.28 (inactive)	-0.492	-0.385	-0.459	-0.643	0.192	3.28 (inactive)	-0.0651	-0.263 (inactive)	-0.649 (inactive)	-1.32 (inactive)	-2.19 (inactive)	0.946	-1.05 (inactive)	0.69 (inactive)	1.22
Cc1ccc(S[C@]2(C(=O)NCC(C)C)CC(=O)N(Cc3cc(C(F)(F)F)cc(C(F)(F)F)c3)[C@@H]2c2ccc(CO)cc2)cc1	0.226	0.52 (inactive)	-0.846 (inactive)	-0.0781 (inactive)	1.02 (inactive)	-0.342	0.652	0.234	0.118	0.391	-0.687 (inactive)	0.2	1.3 (inactive)	0.596 (inactive)	0.664 (inactive)	0.13 (inactive)	-0.0958	1.73 (inactive)	0.823 (inactive)	-0.188
CC(C)NC(=O)[C@@H]1c2ccccc2C(=O)N(C(C)C)[C@H]1c1ccc(CO)cc1	-0.152	0.245 (inactive)	1.28 (inactive)	0.441 (inactive)	0.0729 (inactive)	-0.977	-0.193	0.0645	2.08	-0.659	1.17 (inactive)	-0.228	3.85 (inactive)	1.18 (inactive)	0.151 (inactive)	0.207 (inactive)	0.0843	0.274 (inactive)	0.614 (inactive)	0.964
CCCCCCCCCCC(O)C1C=CC2C(=O)NC(=O)C2N1Nc1ccc(Cl)cc1Cl (stereo not given)	0.333	-1.95 (inactive)	-0.0821 (inactive)	-0.136 (inactive)	-0.407 (inactive)	-0.261	-0.0131	-1.76	0.0193	-0.349	-2.32 (inactive)	0.335	4.61 (inactive)	2.51 (inactive)	-1.75 (inactive)	1.78 (inactive)	-0.428	0.684 (inactive)	-1.86 (inactive)	-0.838
